TEAD-YAP block = TEAD-YAP interaction inhibition; HEK-TIYL cells, TEAD-Gal4/YAP UAS-luciferase luminescence; inhibition, % at 9.12 µM; actives 1.4% (n = 640,000); in the data active = inhibition above about 32%;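 also: 0% = median of test compound wells and 100% = reference inhibitor wells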
MITF inh = blocks human microphthalmia-associated transcription factor; O75030; AlphaScreen MITF homodimerization, bead proximity signal; inhibition, % at 2.6 µM; actives 0.91% (n = 650,000); AID 1259374; in the data active = inhibition above about 50%;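 also: 0% = vehicle wells with protein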
FBW7 act = activators of human E3 ligase FBW7. normalized activity (activation), % at 26.1 µM. AID 1259310. AlphaScreen FBW7–phospho-cyclin E peptide binding, activator screen. actives 0.13% (n = 650,000); in the data active = normalized activity above about 1.9%;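 also: purified mutant Fbw7 with reduced substrate affinity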
GPR151 ag = human GPR151 activation | actives 1% (n = 650,000) | PathHunter beta-arrestin GPR151 cells, luminescence | Q8TDV0 | activation, % at 11.2 µM | AID 1508602; in the data active = activation above about 4.9%;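 also: 0% = median of compound wells and 100% = cells with positive control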
GPR151 conf act = confirmation of human GPR151 activators; AID 1508609; shares compounds with GPR151 ag; activation, % at 11.2 µM; 6,700 tested, under 10 active; GPR151 PathHunter beta-arrestin cells, luminescence, 90 min; % of EA-reagent control over plate median;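 active = mean percent activation across replicates above the confirmation screen cutoff of 4.91%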
GPR119 counter = activates human GPR119 in a GPR151 counter-screen. shares compounds with GPR151 ag. actives 0.3% (n = 6,700). GPR119 PathHunter beta-arrestin cells, luminescence, 90 min; 0 = compound-well median, 100 = enzyme-acceptor control. activation, % at 11.2 µM. AID 1508611;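 active = mean percent activation in the counterscreen above 29.09%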;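 also: counterscreen on off-target GPR119 to flag nonselective hits from the GPR151 activator screen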
Target sequence (Q8TDV5 whole entry, looked up): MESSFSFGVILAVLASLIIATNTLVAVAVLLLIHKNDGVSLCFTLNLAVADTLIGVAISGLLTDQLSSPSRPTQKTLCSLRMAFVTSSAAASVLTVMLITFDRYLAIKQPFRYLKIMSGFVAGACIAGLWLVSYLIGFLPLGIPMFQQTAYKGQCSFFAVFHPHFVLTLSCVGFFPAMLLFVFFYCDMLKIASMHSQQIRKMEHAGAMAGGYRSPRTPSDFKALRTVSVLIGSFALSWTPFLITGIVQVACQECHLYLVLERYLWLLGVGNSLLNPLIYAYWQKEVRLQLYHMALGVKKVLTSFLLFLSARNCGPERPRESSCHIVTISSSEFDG
* marks the source's active call; other numbers are inactive results; · = no result shown. Only some compounds are listed: those with a hit (about 3.5% of all), similar ones and a draw of the others.

SMILES	TEAD-YAP block	MITF inh	FBW7 act	GPR151 ag	GPR151 conf act	GPR119 counter
Oc1ccc(Br)cc1-c1nnc2ccc3ccccc3n12	6	15	0	10*	0	14
COc1ccccc1/C=N/NC(=O)c1ccccc1O	-29	-1	0	7.1*	0	-7
CS(=O)(=O)N(Cc1ccccc1Cl)c1ccc(C(=O)N2CCCC2)cc1	2	14	0	9.2*	0	-1
COc1ccc(CN2CCOCC2)cc1OC	-7	11	0	0	·	·
COc1ccc(/C=N/NC(=O)CNc2ccc3ccccc3c2)cc1OC	-4	11	0	5.9*	0	-3
Cc1ccc(N(CC(=O)NC(C(C)C)C(C)C)S(C)(=O)=O)cc1	-11	10	0	0	·	·
CN1Cc2cccc(C(=O)NC3(c4ccc5c(c4)OCO5)CCCC3)c2C1=O	13	14	1	0	·	·
O=C1c2cccc3cccc(c23)C(=O)N1Cc1nc2ccccc2[nH]1	-10	14	0	-1	·	·
Brc1ccc(CN2CCC(N3CCCCC3)CC2)cc1	-8	42	0	-1	·	·
Cc1cc(C)cc(OCCCCn2ccnc2)c1	3	-1	0	-1	·	·
Nc1ccc2nc(SCC(=O)c3ccc(Cl)cc3)sc2c1	-4	14	0	6.6*	0	-2
CNc1ccc(/C=C/C(=O)c2ccc(S(=O)(=O)NCc3ccco3)cc2)cc1[N+](=O)[O-]	-5	-6	0	5.6*	-1	-2
Cc1ccc(-n2c(C)cc(C=C3C(=O)NC(=O)NC3=O)c2C)cc1	8	8	0	8.6*	0	-5
C=CCOc1ccc(C(=O)N2CCN(c3ccc(OC)cc3)CC2)cc1	-8	8	1	6.1*	0	5
COCCCN1C(=O)C(=O)/C(=C(\O)c2ccc(C)cc2)C1c1ccc(F)cc1 (stereo not drawn)	2	12	0	7.6*	0	-2
COc1ccc(Nc2cc(C)nc3c(C)cc(C)c([N+](=O)[O-])c23)cc1	-9	4	0	2	·	·
O=C(CN1CCOCC1)Nc1ccc([N+](=O)[O-])cc1C(=O)Nc1ccccc1F	6	4	0	3	·	·
COc1ccc(CCNc2nc(NC3CCN(Cc4ccccc4)CC3)nc3cc(OC)c(OC)cc23)cc1	-3	1	0	8.0*	0	11
CCOC(=O)Cn1c(O)c(N=NC(=O)CNC(=O)COc2ccccc2)c2ccccc21	5	12	0	4	·	·
Cc1csc(NC(=O)CSCC(=O)Nc2ccccc2)n1	-8	-9	0	6.9*	1	6
CCC(C(=O)N1CCCCC1)n1ncn2c(cc3occc32)c1=O (stereo not drawn)	-6	6	0	5.7*	0	6
COc1ccc(CNC(=O)c2ccc(NS(C)(=O)=O)cc2)cc1	4	-2	0	4.9*	1	12
Cc1nnc(SCC(=O)N2CCc3ccccc3C2)[nH]c1=O	-10	-14	0	10*	0	8
CCN1C(=O)/C(=C/c2cc(C)n(C3CCCC3)c2C)C(=O)NC1=S	0	21	0	6.3*	0	-11
COc1ccc2cc3c(N)nn(C(=O)c4cncc(Br)c4)c3nc2c1	12	10	1	-1	·	·
SMILES	TEAD-YAP block	MITF inh	FBW7 act	GPR151 ag	GPR151 conf act	GPR119 counter
Cc1cccc(NC(=O)c2cc(N3C(=O)CCC3=O)ccc2N2CCCCC2)c1	4	-14	0	8.2*	0	9
COc1ccccc1NCC(=O)N/N=C/c1ccccc1O	1	11	0	0	·	·
CC(=O)Nc1c(C(=O)c2ccc(Oc3ccccc3)cc2)oc2ccccc12	-1	-13	0	7.4*	2	7
COc1ccccc1NC(=O)C(CCSC)N1C(=O)C2C3c4ccccc4C(c4ccccc43)C2C1=O (stereo not drawn)	-2	-7	0	0	·	·
NN1C(=O)c2ccccc2NC1C1CC=CCC1 (stereo not drawn)	-11	16	1	20*	-1	-9
CNC(=O)c1ncccc1Nc1cc(Nc2ccc3[nH]ncc3c2)ncc1C(F)(F)F	9	3	0	1	·	·
COc1ccccc1N1CCN(C2CCCN(S(=O)(=O)c3ccc(C)cc3)C2)CC1 (stereo not drawn)	1	-6	0	1	·	·
Cc1nnsc1C(=O)N1CCC(c2ccccc2)C1 (stereo not drawn)	-4	13	0	-1	·	·
COc1cc2[nH]c(=S)n(C3CC(C)(C)NC(C)(C)C3)c(=O)c2cc1OC	-2	11	0	7.2*	0	9
COc1ccc(N2CCN(S(=O)(=O)c3ccccc3C(F)(F)F)CC2)cc1	2	0	0	5.1*	0	1
COc1ccc(Nc2nc(N3CCN(C)CC3)c3ccccc3n2)cc1	2	4	0	9.5*	1	-3
CCOC(=O)c1c(NC(=O)CN2CCOCC2)sc(C)c1C	5	1	0	1	·	·
Cc1ccc(-n2nc3c(c2NC(=O)c2cc(Br)ccc2Cl)CSC3)cc1	2	-3	0	0	·	·
c1ccc(-n2cnc3c(NCCN4CCOCC4)nc(Nc4ncccn4)nc32)cc1	-3	-1	0	0	·	·
Cc1ccccc1-n1ncc(C(C)NC(=O)CCc2c(C)nn(C)c2C)c1C (stereo not drawn)	-8	-3	0	-1	·	·
CCNC(=O)C(=O)N/N=C/c1ccccc1	-2	-3	0	8.2*	0	-4
COc1ccccc1C(=O)N1CCN(C(=O)c2cccnc2)CC1	1	0	0	2	·	·
CN1CCN(c2ccc(-c3nc4ccc(C(=O)NCc5cccc(C(F)(F)F)c5)cc4s3)cc2)CC1	16	-4	0	5.8*	-1	-19
CC1CCCN(c2c(-c3ccc(Cl)cc3)c(=O)c2=O)C1 (stereo not drawn)	10	-3	0	5.9*	1	-5
Cc1cc(=O)[nH]c(-n2nc(C)c(CCC(=O)NCCc3ccccc3)c2C)n1	-2	21	-1	-1	·	·
COc1ccc2c(c1)O/C(=C\c1ccc(OC)c(OC)c1)C2=O	2	6	0	5.5*	-1	1
O=c1c2sc(=S)n(-c3ccccc3F)c2[nH]c(=S)n1-c1ccc(F)cc1	-5	34	0	0	·	·
COc1ccccc1C(=O)Nc1ccnn1C1CCN(C2CCCCC2)CC1	-3	5	0	5.1*	1	10
CCN(CC)c1nc(Nc2ccc(N3CCOCC3)cc2)nc(Nc2nc3ccccc3n2C)n1	22	-1	0	-1	·	·

Compound activity (PubChem BioAssay)
